The values that follow come from ChEMBL document CHEMBL3988442, “University of Dundee, Small-Polar-MMV Screening Library” (2021).

For some of these results: Measured potencies and affinities stand elsewhere.

What all share (set-up): scale not given: direction of the effect not stated beside the values
Assay [1] has as its target Protein translocase subunit SecA (Escherichia coli (strain K12)) (UniProt P10408). The experiment in a line: Assay to Identify E. coli SecA ATPase Inhibitors. The assay is classed as functional. The note with it: 30 µM.
Assay [2] deals with T1, Ubiquitin-activating enzyme e1, putative (Leishmania donovani (strain BPK282A1)) (UniProt E9BSI1).
T1 sequence (whole entry): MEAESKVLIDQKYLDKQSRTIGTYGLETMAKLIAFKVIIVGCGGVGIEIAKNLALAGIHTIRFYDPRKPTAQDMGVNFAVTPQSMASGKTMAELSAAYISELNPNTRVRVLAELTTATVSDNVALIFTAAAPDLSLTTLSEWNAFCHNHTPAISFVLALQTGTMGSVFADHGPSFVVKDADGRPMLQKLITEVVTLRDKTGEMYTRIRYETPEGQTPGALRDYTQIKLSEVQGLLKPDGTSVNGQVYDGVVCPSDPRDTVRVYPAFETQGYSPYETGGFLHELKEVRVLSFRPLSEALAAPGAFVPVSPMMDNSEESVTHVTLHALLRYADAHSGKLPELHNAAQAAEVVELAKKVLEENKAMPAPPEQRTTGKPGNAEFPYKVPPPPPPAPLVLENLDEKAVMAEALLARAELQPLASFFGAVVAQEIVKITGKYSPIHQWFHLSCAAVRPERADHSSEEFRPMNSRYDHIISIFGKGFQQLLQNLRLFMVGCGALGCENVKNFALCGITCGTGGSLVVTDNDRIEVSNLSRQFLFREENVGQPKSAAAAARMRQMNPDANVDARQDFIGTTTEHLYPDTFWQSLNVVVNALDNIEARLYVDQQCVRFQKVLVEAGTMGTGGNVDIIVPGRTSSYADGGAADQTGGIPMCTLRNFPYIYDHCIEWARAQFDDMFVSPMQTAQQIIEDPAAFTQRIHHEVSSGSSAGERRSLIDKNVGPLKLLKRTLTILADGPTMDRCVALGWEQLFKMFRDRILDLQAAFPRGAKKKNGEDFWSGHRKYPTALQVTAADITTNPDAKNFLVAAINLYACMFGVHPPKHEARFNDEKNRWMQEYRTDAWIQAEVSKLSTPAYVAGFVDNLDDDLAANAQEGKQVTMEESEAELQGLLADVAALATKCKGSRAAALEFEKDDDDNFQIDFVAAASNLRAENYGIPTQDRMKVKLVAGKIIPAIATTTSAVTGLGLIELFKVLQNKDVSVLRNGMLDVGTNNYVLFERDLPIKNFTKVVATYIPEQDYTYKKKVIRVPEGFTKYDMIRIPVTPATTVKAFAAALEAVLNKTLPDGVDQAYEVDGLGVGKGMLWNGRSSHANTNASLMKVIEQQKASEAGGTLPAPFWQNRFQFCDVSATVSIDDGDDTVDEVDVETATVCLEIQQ
The assay is described as follows: Leishmania donovani Ubiquitin Activating Enzyme (LdE1). The note with it: 30 µM. Format: functional.

Assay [3] has as its target AMP-activated protein kinase, AMPK (Homo sapiens) (UniProt P54646+O43741+P54619+Q9UGJ0+Q9Y478+Q13131+Q9UGI9). The assay is described as follows: AMP-dependent Kinase enzyme assay. An in vitro enzyme assay that detects ADP turnover that is directly proportional to AMPK activity. This uses naive AMPK that is activated during the assay with MK-8722. The assay is classed as functional. As to conditions: 30 µM.

Assay [4] concerns the target Sialic acid-binding Ig-like lectin 9 (Homo sapiens) (UniProt Q9Y336). The assay is described as follows: Hs-Siglec9 ALPHAscreen SOP 20170721. As to conditions: 10 µM. (In Alpha technology, singlet oxygen from a donor bead excites a nearby acceptor bead.)
In another assay the test system is Trypanosoma cruzi. The experiment in a line: Trypanosoma cruzi phosphomannomutase and mannose-1-phosphate guanylyltransferase assay. Format: functional. As to conditions: 10 µM.
Assay [5] concerns the target T2, Arginase-2, mitochondrial (Homo sapiens) (UniProt P78540).
T2 sequence (whole entry): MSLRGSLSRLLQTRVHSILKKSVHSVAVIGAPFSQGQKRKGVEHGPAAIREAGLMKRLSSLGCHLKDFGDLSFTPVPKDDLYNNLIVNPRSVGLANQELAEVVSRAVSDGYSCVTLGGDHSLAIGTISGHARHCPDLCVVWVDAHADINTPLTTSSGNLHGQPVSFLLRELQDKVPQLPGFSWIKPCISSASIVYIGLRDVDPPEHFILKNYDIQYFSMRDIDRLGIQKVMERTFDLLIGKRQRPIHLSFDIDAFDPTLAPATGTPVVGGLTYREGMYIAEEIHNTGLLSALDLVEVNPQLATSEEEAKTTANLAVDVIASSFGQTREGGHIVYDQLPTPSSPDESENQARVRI
The experiment in a line: in vitro enzyme assay to detect the production of urea directly proportional to the activity of Arginase II. Further: in the data most compounds retested in dose-response had high values. As to conditions: 33.3 µM. Format: functional.

Assay [6] has as its target T3, Proteasome subunit beta (Trypanosoma cruzi) (UniProt O96673).
T3 sequence (whole entry): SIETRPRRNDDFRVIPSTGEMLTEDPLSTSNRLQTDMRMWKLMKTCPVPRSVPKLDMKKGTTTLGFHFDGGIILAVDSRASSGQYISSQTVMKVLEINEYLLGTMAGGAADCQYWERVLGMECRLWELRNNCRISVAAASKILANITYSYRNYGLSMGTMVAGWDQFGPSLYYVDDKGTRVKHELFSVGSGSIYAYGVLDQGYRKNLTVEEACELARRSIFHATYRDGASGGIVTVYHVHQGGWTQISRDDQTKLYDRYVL
The assay is described as follows: Trypanosoma cruzi proteasome chymotrypsin-like activity (TcProtChymo) assay. Further: in the data most compounds retested in dose-response had high values. The assay is classed as functional. As to conditions: 9.37 µM.

Another assay is filed under the species Homo sapiens. The experiment in a line: To identify inhibition of the IFN signalling (Jak-Stat) pathway via expression of an eGFP reporter gene under the control of an IFN-stimulated response element (ISRE) containing MxA promoter. The assay is classed as functional. The note with it: 30 µM.
Assay [7] has as its target T4, Tyrosyl-tRNA synthetase, putative (Trypanosoma cruzi (strain CL Brener)) (UniProt Q4DSP6).
T4 sequence (whole entry): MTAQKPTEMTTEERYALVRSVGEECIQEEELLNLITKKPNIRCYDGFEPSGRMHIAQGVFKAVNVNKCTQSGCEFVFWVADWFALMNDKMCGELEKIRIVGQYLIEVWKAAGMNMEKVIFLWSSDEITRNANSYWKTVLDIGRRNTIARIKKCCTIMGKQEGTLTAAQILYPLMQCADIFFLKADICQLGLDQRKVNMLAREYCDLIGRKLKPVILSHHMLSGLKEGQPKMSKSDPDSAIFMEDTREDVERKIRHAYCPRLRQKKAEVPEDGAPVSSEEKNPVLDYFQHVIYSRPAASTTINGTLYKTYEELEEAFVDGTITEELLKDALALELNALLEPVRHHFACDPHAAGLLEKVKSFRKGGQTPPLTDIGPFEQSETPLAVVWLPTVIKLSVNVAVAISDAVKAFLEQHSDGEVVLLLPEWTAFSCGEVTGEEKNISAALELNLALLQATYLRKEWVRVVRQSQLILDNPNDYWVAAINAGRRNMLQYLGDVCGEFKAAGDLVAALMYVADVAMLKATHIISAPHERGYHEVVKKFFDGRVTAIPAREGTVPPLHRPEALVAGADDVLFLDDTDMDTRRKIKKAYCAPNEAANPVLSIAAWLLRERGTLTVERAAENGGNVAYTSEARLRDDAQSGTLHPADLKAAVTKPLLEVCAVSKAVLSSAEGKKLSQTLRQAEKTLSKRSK
The assay is described as follows: Trypanosoma cruzi tyrosyl tRNA synthetase (TcYRS) _High Tyrosine SOP. Further: in the data most compounds retested in dose-response had high values. The assay is classed as functional. The note with it: 30 µM.

The target of assay [8] is T4, Tyrosyl-tRNA synthetase, putative (Trypanosoma cruzi (strain CL Brener)). The assay is described as follows: Trypanosoma cruzi tyrosyl tRNA synthetase (TcYRS) SOP. As to conditions: 30 µM. The assay is classed as functional.
Assay [9] addresses Chromo domain-containing protein 1 (Saccharomyces cerevisiae (strain ATCC 204508 / S288c) (Baker's yeast)) (UniProt P32657). The experiment in a line: ScCHD-1 Enzyme Inhibition Assay. Further: in the data most compounds retested in dose-response had high values. The assay is classed as functional. As to conditions: 30 µM.

Chain of Sialic acid-binding Ig-like lectin 9 (Homo sapiens) (Q9Y336 whole entry): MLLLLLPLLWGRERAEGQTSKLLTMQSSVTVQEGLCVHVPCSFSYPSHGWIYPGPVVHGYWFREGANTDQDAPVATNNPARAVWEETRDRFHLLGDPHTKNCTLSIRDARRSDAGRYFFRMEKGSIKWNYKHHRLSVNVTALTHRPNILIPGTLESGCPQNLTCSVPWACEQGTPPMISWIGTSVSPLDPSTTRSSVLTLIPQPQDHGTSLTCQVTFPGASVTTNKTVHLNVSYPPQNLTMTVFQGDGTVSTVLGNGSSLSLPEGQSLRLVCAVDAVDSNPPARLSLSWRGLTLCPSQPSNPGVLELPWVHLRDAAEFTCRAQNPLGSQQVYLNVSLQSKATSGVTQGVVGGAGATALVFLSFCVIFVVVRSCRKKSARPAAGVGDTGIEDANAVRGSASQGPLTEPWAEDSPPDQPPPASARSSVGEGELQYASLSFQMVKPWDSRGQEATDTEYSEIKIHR
Chain of Chromo domain-containing protein 1 (Saccharomyces cerevisiae (strain ATCC 204508 / S288c) (Baker's yeast)) (P32657 whole entry, the tested form may be a part): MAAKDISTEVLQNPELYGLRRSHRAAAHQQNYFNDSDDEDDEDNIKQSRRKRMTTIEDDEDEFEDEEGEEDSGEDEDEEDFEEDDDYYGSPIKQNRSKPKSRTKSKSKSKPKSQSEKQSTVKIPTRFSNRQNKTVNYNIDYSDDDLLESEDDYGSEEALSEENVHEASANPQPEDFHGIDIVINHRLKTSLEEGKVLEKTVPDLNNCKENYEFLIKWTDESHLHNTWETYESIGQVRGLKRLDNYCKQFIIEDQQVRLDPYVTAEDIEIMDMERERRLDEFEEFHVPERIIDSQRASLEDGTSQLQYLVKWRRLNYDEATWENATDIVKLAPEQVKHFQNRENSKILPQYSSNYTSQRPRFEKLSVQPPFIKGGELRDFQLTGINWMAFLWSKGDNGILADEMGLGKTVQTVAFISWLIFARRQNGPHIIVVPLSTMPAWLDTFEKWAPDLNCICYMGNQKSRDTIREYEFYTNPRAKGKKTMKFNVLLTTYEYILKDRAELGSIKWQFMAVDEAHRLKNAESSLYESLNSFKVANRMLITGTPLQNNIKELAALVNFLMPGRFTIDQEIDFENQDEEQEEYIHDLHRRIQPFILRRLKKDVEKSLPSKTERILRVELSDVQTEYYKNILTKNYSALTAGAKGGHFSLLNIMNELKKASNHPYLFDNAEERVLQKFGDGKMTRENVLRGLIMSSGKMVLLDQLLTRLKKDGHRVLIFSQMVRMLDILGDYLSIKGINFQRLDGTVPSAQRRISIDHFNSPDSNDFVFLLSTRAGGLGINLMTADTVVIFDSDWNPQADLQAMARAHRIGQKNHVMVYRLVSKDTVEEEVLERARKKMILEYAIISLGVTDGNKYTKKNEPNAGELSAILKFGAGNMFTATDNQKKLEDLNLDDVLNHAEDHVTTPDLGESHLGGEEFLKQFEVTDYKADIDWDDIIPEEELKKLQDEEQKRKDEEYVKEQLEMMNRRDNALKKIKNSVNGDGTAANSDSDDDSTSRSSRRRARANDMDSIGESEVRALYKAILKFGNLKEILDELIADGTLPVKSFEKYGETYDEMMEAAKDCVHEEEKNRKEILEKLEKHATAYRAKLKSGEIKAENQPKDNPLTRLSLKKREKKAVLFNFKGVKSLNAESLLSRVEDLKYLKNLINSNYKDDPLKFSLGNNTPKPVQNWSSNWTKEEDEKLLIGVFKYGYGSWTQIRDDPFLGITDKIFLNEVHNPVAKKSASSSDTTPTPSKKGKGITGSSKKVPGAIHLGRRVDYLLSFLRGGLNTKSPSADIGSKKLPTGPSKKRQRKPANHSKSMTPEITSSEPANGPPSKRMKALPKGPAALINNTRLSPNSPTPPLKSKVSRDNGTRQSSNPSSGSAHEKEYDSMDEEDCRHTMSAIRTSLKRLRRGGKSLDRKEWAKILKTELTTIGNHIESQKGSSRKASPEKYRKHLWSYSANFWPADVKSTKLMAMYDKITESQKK
Chain of Protein translocase subunit SecA (Escherichia coli (strain K12)) (P10408 whole entry): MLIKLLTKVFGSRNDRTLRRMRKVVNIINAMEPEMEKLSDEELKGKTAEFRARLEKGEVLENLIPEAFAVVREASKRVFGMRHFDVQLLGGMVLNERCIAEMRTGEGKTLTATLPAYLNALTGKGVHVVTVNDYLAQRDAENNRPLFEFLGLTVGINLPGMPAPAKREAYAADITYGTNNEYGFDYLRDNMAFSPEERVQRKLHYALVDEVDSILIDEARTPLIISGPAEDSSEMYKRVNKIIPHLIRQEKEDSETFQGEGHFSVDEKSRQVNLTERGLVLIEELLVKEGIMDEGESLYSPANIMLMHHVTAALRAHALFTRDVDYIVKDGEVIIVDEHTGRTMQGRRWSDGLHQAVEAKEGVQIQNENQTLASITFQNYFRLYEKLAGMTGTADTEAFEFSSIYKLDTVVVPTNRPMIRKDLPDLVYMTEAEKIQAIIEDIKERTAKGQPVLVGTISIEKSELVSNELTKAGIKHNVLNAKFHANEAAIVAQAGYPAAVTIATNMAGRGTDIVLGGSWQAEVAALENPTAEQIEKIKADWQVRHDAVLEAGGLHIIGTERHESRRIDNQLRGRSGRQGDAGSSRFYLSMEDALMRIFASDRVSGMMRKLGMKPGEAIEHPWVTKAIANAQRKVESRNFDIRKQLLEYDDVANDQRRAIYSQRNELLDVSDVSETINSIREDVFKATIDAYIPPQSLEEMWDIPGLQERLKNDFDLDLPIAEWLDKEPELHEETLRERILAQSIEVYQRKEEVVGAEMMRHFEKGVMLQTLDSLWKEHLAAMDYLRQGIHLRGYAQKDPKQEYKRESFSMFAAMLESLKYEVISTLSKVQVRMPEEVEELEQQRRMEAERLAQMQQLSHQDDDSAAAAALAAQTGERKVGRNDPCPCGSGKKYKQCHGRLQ

Take `CN(CCN1CCOCC1)C(=O)CCc1cccc(Cl)c1`: the Percent Effect is -0.257% in assay [1]; 13.2% in [2]; -2.72% in assay [3]; -7.75% in assay [4]; -4.58% in the assay with Trypanosoma cruzi; -9.47% in assay [5]. The Percent Effect in [6] is 12.2%; in the assay listed under Homo sapiens it was 17.3%; in [7] it was 1.06%; in [8], 7.79%; in [9] it was -4.62%.

On to `CCN(CC)C(CNC(=O)c1ccc(S(C)(=O)=O)cc1)c1ccco1` (stereo unspecified), for which the Percent Effect in assay [1] is -2.81%; in assay [2], 2.7%; in assay [3], 6.63%; in assay [4], -6.01%; with Trypanosoma cruzi it was 3.91%; in [5], -2.5%. Besides, the Percent Effect in assay [6] is 14.8%; in the assay filed under Homo sapiens, 8.16%; in [7], 8.91%; in assay [8] it was 11%; in assay [9] it was 3.77%.

In the case of `COC(=O)CN(C)C1CCc2ccccc21` (stereo unspecified), the Percent Effect in assay [1] is -0.581%; in assay [2] it was 15.8%; in assay [3], 1.01%; in [4] it was 8.14%; with Trypanosoma cruzi, 1.5%; in assay [5] it was 5.36%. Also, the Percent Effect in assay [6] is 18.4%; in the assay listed under Homo sapiens it was -4.6%; in assay [7] it was 7.35%; in [8] it was 9.76%; in assay [9], -8.13%.

On to `Cc1cc2n(n1)CC(CNCc1ccc(-n3cccn3)nc1)CN2` (stereo unspecified), for which the Percent Effect in assay [1] is -1.63%; in assay [2], 5.26%; in assay [3] it was -8.03%; in assay [4], 8.37%; with Trypanosoma cruzi it was 13.2%; in assay [5], -0.766%. For the same compound, the Percent Effect in [6] was 7.69%; in the assay listed under Homo sapiens, 1.93%; in assay [7], 11.3%; in assay [8], 21.9%; in assay [9], -9.89%.

`CCOc1cccc(C(C)NC(=O)N2CCC(C(N)=O)CC2)c1` (stereo unspecified): the Percent Effect in assay [1] was -2.51%; in assay [2], 2.7%; in assay [3] it was -1.93%; in [4], 5.06%; with Trypanosoma cruzi, -1.93%; in assay [5], -0.952%. For the same compound, the Percent Effect is 3.97% in assay [6]; 14.3% in the assay listed under Homo sapiens; 3.7% in assay [7]; 9.76% in assay [8]; -1.95% in assay [9].

As for `CCC(=O)N1CCC2(CC1)COc1ccccc1S(=O)(=O)N(C)C2`, the Percent Effect is -4.24% in [1]; 16.2% in assay [2]; -6.69% in [3]; 20.9% in assay [4]; 1.27% in the assay with Trypanosoma cruzi; 2.23% in assay [5]. Further, the Percent Effect was 9.7% in [6]; 7.17% in the assay filed under Homo sapiens; 7.53% in assay [7]; 18.5% in assay [8]; -11.2% in assay [9].

`FC(F)(F)Cn1ccnc1CN1CCOC(Cn2cccn2)C1` (stereo unspecified): the Percent Effect in [1] is -5.79%; in assay [2], 6.33%; in assay [3], 6.8%; in [4], 1.11%; with Trypanosoma cruzi it was -2.36%; in [5], -1.5%. Further, the Percent Effect was 1.54% in assay [6]; 13.3% in the assay filed under Homo sapiens; 1.04% in assay [7]; 15.2% in assay [8]; -6.67% in assay [9].

On to `Cc1ccc(Cn2ccc(NS(C)(=O)=O)n2)cc1`, for which the Percent Effect in [1] is -6.83%; in [2] it was 5.2%; in [3] it was -4.69%; in assay [4], -0.383%; in the assay with Trypanosoma cruzi it was -2.46%; in [5] it was -5.52%. Also, the Percent Effect in [6] was 9.32%; in the assay listed under Homo sapiens it was -2.78%; in assay [7], 3.23%; in assay [8], 13.6%; in [9], 1.11%.

For `c1cc2n(n1)CC(CNCc1ccc(OC3CCCCC3)nc1)CN2` (stereo unspecified), the Percent Effect in [1] was -2.12%; in assay [2], 18.2%; in [3], 1.34%; in [4], 5.86%; in the assay on Trypanosoma cruzi, 7.49%; in [5] it was -1.78%. Moreover, the Percent Effect was 5.41% in [6]; -2.37% in the assay listed under Homo sapiens; 9.71% in assay [7]; 21.9% in assay [8]; -7.9% in assay [9].

Take `Cc1cnn(CC2CN(CCS(=O)(=O)c3ccccc3)CCO2)c1` (stereo unspecified): the Percent Effect in assay [1] was -8.49%; in assay [2] it was 0%; in [3] it was 0.043%; in [4], -0.479%; in the assay on Trypanosoma cruzi, -2.25%; in [5] it was -0.248%. The Percent Effect in [6] was 5.41%; in the assay listed under Homo sapiens, 12.1%; in assay [7], 5.38%; in assay [8] it was 1.24%; in [9], -5.16%.

Take `Cc1cc(CNC(=O)N2CCCN(Cc3ccccc3)CC2)no1`: the Percent Effect in [1] was -3.91%; in [2], 12.7%; in assay [3], -1.73%; in assay [4], 0.846%; in the assay with Trypanosoma cruzi, -5.38%; in [5] it was -2.66%. For the same compound, the Percent Effect was 10.7% in assay [6]; 18.1% in the assay filed under Homo sapiens; 2.46% in assay [7]; 11.4% in [8]; -4.24% in assay [9].
